Source: PubChem
An excerpt weighted towards active compounds, which were near 0.4% of everything screened.
Rab2A wt mod: changes GTP binding to wildtype dog Rab2A, up or down | GTP binding activity, % at 10 µM | hit rate 0.19% among 190,000 | AID 760 | P61105 | GST-Rab2 wt beads, Bodipy-GTP binding, flow cytometry;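 active = GTP binding activity at least 20 points away from 100%, either lowered or raised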;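 also: 0% = beads with excess unlabeled GTP and 100% = no-compound control corrected for plate trend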
HRas wt GTP bind: human HRas wildtype GTP binding, change in either direction. P01112. GST-Ras wt beads, Bodipy-FL-GTP binding, flow cytometry; actives lie on both sides. GTP binding activity, % at 10 µM. hit rate 0.14% among 190,000;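 active = GTP binding activity at least 20% away from the 100% baseline, either lowered as inhibitor or raised as activator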;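 also: 0% = unlabeled GTP competition control and 100% = no-compound control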
Rac1 wt modul: alters GTP binding to wildtype human Rac1 | P63000 | GST-Rac1 beads, fluorescent GTP binding, flow cytometry; actives lie on both sides; 0 = cold GTP competed, 100 = untreated | GTP binding activity (% of control), % at 10 µM | hit rate 0.27% among 190,000 | AID 757;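 active = GTP binding activity at least 20 points away from the 100% control level, either lower or higher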
Cdc42 wt GTP: changes GTP binding to wildtype human Cdc42 | GST-Cdc42 beads, Bodipy-GTP binding, flow cytometry; actives lie on both sides | percent activity (GTP binding), % at 10 µM | hit rate 0.2% among 190,000;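 active = percent activity GTP binding at least 20 points away from the 100% baseline, either down as inhibitor or up as activator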;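 also: median bead fluorescence of bound Bodipy-FL-GTP at 100 nM; 0% = excess unlabeled GTP control and 100% = no compound control; below 100% means less GTP binding so inhibitor and above means activator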
Target sequence (P60953 whole entry, looked up): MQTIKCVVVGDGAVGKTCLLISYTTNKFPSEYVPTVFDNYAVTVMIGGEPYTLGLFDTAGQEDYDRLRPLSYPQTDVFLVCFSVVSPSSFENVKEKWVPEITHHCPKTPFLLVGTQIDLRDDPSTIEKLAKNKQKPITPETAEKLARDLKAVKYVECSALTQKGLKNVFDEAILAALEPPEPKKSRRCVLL
Rac1 mut GTP: modulators of GTP binding to human Rac1 activated mutant | P63000 | GST-Rac1 activated beads, fluorescent GTP binding, flow cytometry; actives lie on both sides; 100% means binding = to untreated wells | AID 764 | hit rate 0.11% among 190,000 | percent activity (GTP binding), % at 10 µM;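 active = GTP binding at least 20 percentage points away from the 100% baseline, in either direction, so actives lie on both sides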
Rab7 wt modul: modulators of GTP binding to dog Rab7 wildtype GTPase; GST-Rab7 beads, fluorescent GTP binding, flow cytometry; actives lie on both sides; untreated = 100%, excess cold GTP = 0%; GTP binding activity (percent of control), % at 10 µM; hit rate 0.055% among 190,000; AID 758;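 active = fluorescent GTP binding to Rab7 beads changed by at least 20 points from the 100% baseline, either direction, mostly lower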;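 also: median green fluorescence of bound Bodipy-FL-GTP per Rab7 bead population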
* = called active by the depositor; [ ] = remark or other dose.

SMILES | Rab2A wt mod | HRas wt GTP bind | Rac1 wt modul | Cdc42 wt GTP | Rac1 mut GTP | Rab7 wt modul
CC(Oc1ccc(-c2ccccc2)cc1)C(=O)O (configuration not stated) | 141*[activator] | 137*[activator] | 157*[activator] | 161*[activator] | 130*[activator] | 126*[activator]
CC1(C)CC(n2[nH]c(=O)c3c2NC(=O)CSC3c2ccccc2)CCO1 (configuration not stated) | 75* | 97 | 102 | 94 | 96 | 96
COCCCN=Cc1c(O)[nH]c(=S)[nH]c1=O | 99 | 97 | 101 | 97 | 95 | 104
O=c1[nH]c(=S)[nH]c(O)c1N=Nc1cc2c(cc1[N+](=O)[O-])OCO2 | 81 | 82 | 83 | 79* | 79* | 85
COc1ccc(C(=O)CC2(CC(=O)c3ccc(OC)cc3)C(=O)N(C)C(=O)N(C)C2=O)cc1 | 99 | 101 | 100 | 99 | 94 | 100
CN(CCc1nnc(N)s1)[N+](=O)[O-] | 103 | 102 | 105 | 104 | 98 | 106
CCC(C)NC(=O)c1c(N)n(CCCOC)c2nc3ccccc3nc12 (configuration not stated) | 99 | 99 | 99 | 99 | 98 | 99
CN(C)c1ccc(/C=C/C=C2/C(=O)NC(=O)N(c3ccccc3)C2=O)cc1 | 78* | 81 | 70* | 74* | 77* | 86
